According to PubChem BioAssay AID1159580 (chemical genetic matrix, 2015):
The campaign covered roughly 5,500 compounds. About 2,000 (36%) were called active. Another 18% or so got no clear call; they are omitted. No stated cut-off is given here; in the data, active means normalized growth mostly below about 0.91 (no sharp cut-off); inconclusive means no clear call, values can overlap the other calls; inactive means mostly above about 0.92. This is one part of the list.

Test: chemical genetic growth profiling, strain panel (AID 1159580);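 further: tested at 20 µM; growth read once vehicle control cultures reached saturation at 30 °C; 1 = growth at the plate median or of vehicle wells; lower values mean less growth of the strain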
Settings: growth OD

Measured: normalized growth

CCc1ccc(CCOc2ccc(CC3SC(=O)NC3=O)cc2)nc1 (configuration not stated)
inactive: S. cerevisiae deletion strains, locus YJR075W, strain HOC1, active compounds read low 0.997 | S. cerevisiae deletion strains, locus YKL009W, strain mrt4, active compounds read low 1.01 | S. cerevisiae deletion strains, locus YKL068W, active compounds read low 0.991 | S. cerevisiae deletion strains, locus YKL085W, strain MDH1 (second series), active compounds read low 0.991 | S. cerevisiae deletion strains, locus YKL085W, strain MDH1, active compounds read low 0.991 | S. cerevisiae deletion strains, locus YKL160W, strain elf1, active compounds read low 1.02 | S. cerevisiae deletion strains, locus YKL190W, strain CNB1, active compounds read low 1.02 | S. cerevisiae deletion strains, locus YKR001C, strain vps1, active compounds read low 0.977 | S. cerevisiae deletion strains, locus YKR026C, strain gcn3, active compounds read low 1.01 | S. cerevisiae deletion strains, locus YKR091W, strain srl3, active compounds read low 0.999 | S. cerevisiae deletion strains, locus YLL001W, strain dnm1, active compounds read low 1 | S. cerevisiae deletion strains, locus YLL026W, active compounds read low 1.02 | S. cerevisiae deletion strains, locus YLL041C, strain sdh2, active compounds read low 1.01 | S. cerevisiae deletion strains, locus YLR027C, strain aat2, active compounds read low 1.01 | S. cerevisiae deletion strains, locus YLR039C, strain RIC1, active compounds read low 0.914 | S. cerevisiae deletion strains, locus YLR058C, strain SHM2, active compounds read low 1.01 | S. cerevisiae deletion strains, locus YLR102C, strain apc9, active compounds read low 0.988 | S. cerevisiae deletion strains, locus YLR113W, strain HOG1, active compounds read low 1.01 | S. cerevisiae deletion strains, locus YLR221C, strain rsa3, active compounds read low 1.01 | S. cerevisiae deletion strains, locus YLR258W, strain gsy2, active compounds read low 1.02 | S. cerevisiae deletion strains, locus YLR262C, strain YPT6 (second series), active compounds read low 0.99 | S. cerevisiae deletion strains, locus YLR262C, strain YPT6, active compounds read low 0.88 | S. cerevisiae deletion strains, locus YLR268W, strain sec22, active compounds read low 0.993 | S. cerevisiae deletion strains, locus YLR320W, strain mms22, active compounds read low 1.01 | S. cerevisiae deletion strains, locus YLR330W, strain CHS5, active compounds read low 1.01 | S. cerevisiae deletion strains, locus YLR342W, strain FKS1 (second series), active compounds read low 0.985 | S. cerevisiae deletion strains, locus YLR342W, strain FKS1, active compounds read low 1.02 | S. cerevisiae deletion strains, locus YLR357W, strain rsc2, active compounds read low 1.03 | S. cerevisiae deletion strains, locus YLR370C, strain arc18, active compounds read low 1.01 | S. cerevisiae deletion strains, locus YLR371W, strain rom2, active compounds read low 0.989 | S. cerevisiae deletion strains, locus YLR384C, strain iki3, active compounds read low 1.01 | S. cerevisiae deletion strains, locus YLR418C, strain cdc73, active compounds read low 0.969 | S. cerevisiae deletion strains, locus YML016C, strain PPZ1, active compounds read low 0.997 | S. cerevisiae deletion strains, locus YML032C, strain rad52, active compounds read low 0.998 | S. cerevisiae deletion strains, locus YML120C, strain ndi1, active compounds read low 1.02 | S. cerevisiae deletion strains, locus YML124C, strain tub3, active compounds read low 0.992 | S. cerevisiae deletion strains, locus YMR058W, strain fet3, active compounds read low 1.01 | S. cerevisiae deletion strains, locus YMR078C, strain ctf18, active compounds read low 0.985 | S. cerevisiae deletion strains, locus YMR125W, strain sto1, active compounds read low 1.02 | S. cerevisiae deletion strains, locus YMR129W, active compounds read low 1 | S. cerevisiae deletion strains, locus YMR205C, strain PFK2, active compounds read low 0.997 | S. cerevisiae deletion strains, locus YMR223W, strain ubp8, active compounds read low 0.995 | S. cerevisiae deletion strains, locus YMR231W, strain pep5, active compounds read low 0.995 | S. cerevisiae deletion strains, locus YMR263W, strain SAP30, active compounds read low 1.04 | S. cerevisiae deletion strains, locus YMR307W, strain GAS1, active compounds read low 0.938 | S. cerevisiae deletion strains, locus YNL067W, strain RPL9B, active compounds read low 1.06 | S. cerevisiae deletion strains, locus YNL071W, strain lat1, active compounds read low 1.01 | S. cerevisiae deletion strains, locus YNL128W, strain TEP1, active compounds read low 1.04 | S. cerevisiae deletion strains, locus YNL153C, strain GIM3, active compounds read low 1 | S. cerevisiae deletion strains, locus YNL183C, strain NPR1, active compounds read low 0.963 | S. cerevisiae deletion strains, locus YNL209W, strain ssb2, active compounds read low 0.997 | S. cerevisiae deletion strains, locus YNL233W, strain BNI4, active compounds read low 1.01 | S. cerevisiae deletion strains, locus YNL248C, strain rpa49, active compounds read low 1.02 | S. cerevisiae deletion strains, locus YNL250W, strain rad50, active compounds read low 0.995 | S. cerevisiae deletion strains, locus YNL271C, strain bni1, active compounds read low 1 | S. cerevisiae deletion strains, locus YNL298W, strain CLA4, active compounds read low 0.997 | S. cerevisiae deletion strains, locus YNL307C, strain MCK1, active compounds read low 0.994 | S. cerevisiae deletion strains, locus YNL322C, strain KRE1 (second series), active compounds read low 1.02 | S. cerevisiae deletion strains, locus YNL322C, strain KRE1, active compounds read low 0.994 | S. cerevisiae deletion strains, locus YNR049C, strain mso1, active compounds read low 1.01 | S. cerevisiae deletion strains, locus YNR052C, strain pop2, active compounds read low 1.01 | S. cerevisiae deletion strains, locus YOL006C, strain TOP1, active compounds read low 1 | S. cerevisiae deletion strains, locus YOL012C, strain htz1 1.21 | S. cerevisiae deletion strains, locus YOL147C, strain pex11, active compounds read low 0.996 | S. cerevisiae deletion strains, locus YOR001W, strain rrp6, active compounds read low 1.01 | S. cerevisiae deletion strains, locus YOR061W, strain CKA2, active compounds read low 0.999 | S. cerevisiae deletion strains, locus YOR069W, strain VPS5, active compounds read low 1 | S. cerevisiae deletion strains, locus YOR070C, strain gyp1, active compounds read low 1.01 | S. cerevisiae deletion strains, locus YOR080W, strain dia2, active compounds read low 1.01 | S. cerevisiae deletion strains, locus YOR083W, strain WHI5, active compounds read low 1 | S. cerevisiae deletion strains, locus YOR106W, strain vam3, active compounds read low 1.02 | S. cerevisiae deletion strains, locus YOR136W, strain idh2, active compounds read low 1 | S. cerevisiae deletion strains, locus YOR144C, strain elg1, active compounds read low 0.993 | S. cerevisiae deletion strains, locus YOR184W, strain ser1, active compounds read low 0.971 | S. cerevisiae deletion strains, locus YOR231W, strain MKK1, active compounds read low 0.98 | S. cerevisiae deletion strains, locus YOR265W, strain rbl2, active compounds read low 1.01 | S. cerevisiae deletion strains, locus YOR270C, strain vph1, active compounds read low 1.04 | S. cerevisiae deletion strains, locus YOR290C, strain snf2, active compounds read low 1 | S. cerevisiae deletion strains, locus YOR316C, strain cot1, active compounds read low 0.997 | S. cerevisiae deletion strains, locus YPL051W, strain arl3, active compounds read low 1.01 | S. cerevisiae deletion strains, locus YPL055C, strain LGE1, active compounds read low 1.02 | S. cerevisiae deletion strains, locus YPL078C, strain atp4, active compounds read low 1.01 | S. cerevisiae deletion strains, locus YPL106C, strain sse1, active compounds read low 1.02 | S. cerevisiae deletion strains, locus YPL240C, strain hsp82, active compounds read low 1.02 | S. cerevisiae deletion strains, locus YPL241C, strain CIN2, active compounds read low 1 | S. cerevisiae deletion strains, locus YPL256C, strain CLN2, active compounds read low 0.936 | S. cerevisiae deletion strains, locus YPR119W, strain clb2, active compounds read low 0.989 | S. cerevisiae deletion strains, locus YPR141C, strain kar3, active compounds read low 0.994 | S. cerevisiae deletion strains, locus YPR163C, strain tif3, active compounds read low 0.999 | S. cerevisiae deletion strains, locus YPR167C, strain met16, active compounds read low 0.996 | S. cerevisiae deletion strains, strain wtn01, active compounds read low 0.99 | S. cerevisiae strains, strain wild type, active compounds read low 1.01
